Consider six molecules from PubChem BioAssay (NCATS).

Results filed as inconclusive are left out. The source made the active and inactive calls. Unless noted, calls follow the shape of the dose curve; as a rule, active = well fitted curve in the direction sought with a large enough effect; inconclusive = small, poorly fitted or top-dose-only effect, or another doubt; inactive = no such curve, though single readings can be large; an effect the other way counts as inactive or inconclusive.

Assay [1] in a line: MultiTox-Fluor Cytotoxicity Assay - LYMP1-002 - Live Cells (AID 955). Also: potency is read from the fitted curve at half-maximal effect. In outline: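 Human lymphoblastoid LYMP1-002 cells, 2500/well in complete medium, rested 5 hr at 37 C, then exposed to compounds for 16 hr at 37 C. Live-cell protease cleavage of GF-AFC read by fluorescence (Ex/Em 405/510) after 60 min at room temperature; AC50 from Hill fits.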
The nature of assay [2]: MultiTox-Fluor Cytotoxicity Assay - LYMP1-002 - Dead Cells (AID 960). Also: nearly all actives have a fitted effect of over 60% in size. In outline: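 Human lymphoblastoid cells (LYMP1-002), 2500/well in complete medium, were exposed to compounds for 16 hr at 37 C. Dead-cell protease activity was read as bis-AAF-R110 fluorescence (Ex/Em 485/520), normalized to DMSO and 15 uM tetraoctylammonium bromide; AC50 from Hill fits.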
Assay [3] in a line: MultiTox-Fluor Cytotoxicity Assay - LYMP1-003 - Dead Cells (AID 961). Also: nearly all actives have a fitted effect of over 70% in size. Also: potency is read from the fitted curve at half-maximal effect. An outline of the steps:
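LYMP1-003 lymphoblastoid, 2500 cells/well, 5 hr settle then 16 hr cpd at 37 C; MultiTox-Fluor reagent 60 min RT; Ex/Em 485/520 dead-cell signal; norm. DMSO = 0%, 15 uM tetraoctylammonium bromide = 100%; Hill AC50.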

Assay [4] is described as follows: Cell Viability - LYMP1-003 - Assay at 24 hr (AID 963). Also: potency is read from the fitted curve at half-maximal effect. In outline: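 Human lymphoblastoid LYMP1-003 cells (2500/well) were rested 5 hr at 37 C, then exposed to compounds in complete medium for 24 hr at 37 C. Cellular ATP was quantified by CellTiter-Glo luminescence, and AC50 values came from Hill fits of concentration-response data.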
Assay [5] is described as follows: Cell Viability - LYMP1-003 - Assay at 40 hr (AID 964). Also: nearly all actives have a fitted effect of over 60% in size. Also: potency is read from the fitted curve at half-maximal effect. An outline of the steps: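 Human lymphoblastoid LYMP1-003 cells, 2500/well in complete medium, rested 5 hr at 37 C, then exposed to compounds for 40 hr at 37 C. Viability read as intracellular ATP by CellTiter-Glo luminescence; AC50 from Hill fits of concentration-response data.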
Assay [6] in a line: Cell Viability - LYMP2-003 (AID 965).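 Also: cells exposed to compounds for 24 h before reading; nearly all actives have a fitted effect of over 50% in size.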 Also: potency is read from the fitted curve at half-maximal effect. An outline of the steps: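 Seed 2500 lymphoblastoid cells/well; incubate 5 hr, 37 C; add compounds; incubate 24 hr, 37 C; add CellTiter-Glo, 30 min RT; read luminescence. AC50 from Hill fit.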
Assay [7] is described as follows: Cell Viability - LYMP2-004 (AID 966). Also: nearly all actives have a fitted effect of over 65% in size. An outline of the steps: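 Human lymphoblastoid cells (2500/well) in complete medium were treated with compounds for 24 hr at 37 C, then intracellular ATP was measured by CellTiter-Glo luminescence. AC50 values came from Hill-equation fits of concentration-response data.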
Assay [8] can be described thus: Cell Viability - LYMP2-005 (AID 967). Also: potency is read from the fitted curve at half-maximal effect. An outline of the steps: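 Acute cytotoxicity is scored as a concentration-dependent drop in intracellular ATP in human lymphoblastoid LYMP2-005 cells after 24 h compound treatment. ATP is quantified by luciferase luminescence, and AC50 is derived by Hill-equation modelling.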
The nature of assay [9]: Cell Viability - LYMP2-009 (AID 968). Also: nearly all actives have a fitted effect of over 55% in size. Also: potency is read from the fitted curve at half-maximal effect.
A short description of assay [10]: Cell Viability - LYMP2-013 (AID 970). Also: nearly all actives have a fitted effect of over 55% in size. Also: potency is read from the fitted curve at half-maximal effect. An outline of the steps: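 Human lymphoblastoid cells, 2500/well, were preincubated 5 hr at 37 C, then treated with compounds for 24 hr at 37 C in complete medium. Intracellular ATP was read by CellTiter-Glo luminescence; AC50 from Hill-equation fits of concentration-response data.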
A short description of assay [11]: Cell Viability - LYMP2-015 (AID 971). Also: nearly all actives have a fitted effect of over 55% in size. Also: potency is read from the fitted curve at half-maximal effect. In outline:
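Human lymphoblastoid cells (2500/well) in complete medium were preincubated 5 hr at 37 C, then compound-treated 24 hr at 37 C. Intracellular ATP was read by CellTiter-Glo luminescence after 30 min at room temperature; AC50 came from Hill-equation concentration-response fits.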

A short description of assay [12]: Cell Viability - LYMP2-017 (AID 972). Also: nearly all actives have a fitted effect of over 55% in size. Also: potency is read from the fitted curve at half-maximal effect. In outline:
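Human lymphoblastoid cells (2500/well) were seeded in complete medium, held 5 hr at 37 C, then exposed to compounds for 24 hr at 37 C. Intracellular ATP was read by CellTiter-Glo luminescence after 30 min at room temperature, with AC50 values from Hill-equation fits.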

Assay [13] in a line: Cell Viability - LYMP2-019 (AID 973). Also: nearly all actives have a fitted effect of over 55% in size. Also: potency is read from the fitted curve at half-maximal effect. An outline of the steps: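 Human lymphoblastoid cells were seeded at 2500 cells/well, preincubated 5 hr at 37 C, then exposed to compounds for 24 hr at 37 C in complete medium. Intracellular ATP was measured by CellTiter-Glo luminescence; AC50 from Hill fits.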
A short description of assay [14]: Cell Viability - LYMP2-021 (AID 974). Also: potency is read from the fitted curve at half-maximal effect. In outline:
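Human lymphoblastoid cells (2500/well) were preincubated 5 hr at 37 C, then exposed to compounds for 24 hr at 37 C in complete medium. Intracellular ATP was read by CellTiter-Glo luminescence; AC50 came from Hill-equation fits of concentration-response data.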

A short description of assay [15]: Cell Viability - LYMP2-023 (AID 975). Also: nearly all actives have a fitted effect of over 55% in size. Also: potency is read from the fitted curve at half-maximal effect. An outline of the steps: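 Human lymphoblastoid cells (2500/well) were preincubated 5 hr at 37 C, then exposed to compounds for 24 hr at 37 C in complete medium. Cellular ATP was read by CellTiter-Glo luminescence, and AC50 came from Hill-equation fits.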
A short description of assay [16]: Cell Viability - LYMP2-025 (AID 976). Also: series mostly up to about 92 µM. In outline: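 Human lymphoblastoid LYMP2-025 cells (2500/well) were pre-incubated 5 hr at 37 C, then treated with compounds for 24 hr at 37 C in complete medium. Viability was read as intracellular ATP by CellTiter-Glo luminescence; AC50 from Hill fits.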
Assay [17] is described as follows: Cell Viability - LYMP2-002 (AID 977).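 Also: series mostly up to about 92 µM; compound exposure lasted 24 h at 37 °C.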 In outline:
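Human lymphoblastoid LYMP2-002 cells, 2500 per well, exposed to compounds for 24 h at 37 C in complete medium; viability read as intracellular ATP by CellTiter-Glo luminescence, AC50 from Hill fits.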

Assay [18] can be described thus: Cell Viability - LYMP2-006 (AID 978). Also: nearly all actives have a fitted effect of over 60% in size. Also: potency is read from the fitted curve at half-maximal effect. In outline:
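Cells are seeded at 2500 per well and rested 5 hr at 37 C. Compounds are added across a concentration series for 24 hr at 37 C, after which ATP is quantified by luciferase luminescence.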

Assay [19] is described as follows: Cell Viability - LYMP2-007 (AID 979).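 Also: cells exposed to compound for 24 h before reading; nearly all actives have a fitted effect of over 60% in size.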 Also: potency is read from the fitted curve at half-maximal effect. In outline:
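Human lymphoblastoid cells (2500/well) were plated in complete medium, incubated 5 hr at 37 C, then exposed to compounds for 24 hr at 37 C. Intracellular ATP was read by CellTiter-Glo luminescence after 30 min at room temperature; AC50 from Hill fits.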

For assay [20], the target named is Pyruvate kinase PKM (Homo sapiens) (UniProt P14618). Kind of assay: qHTS Assay for Activators of Human Muscle Pyruvate Kinase (AID 954; active = well fitted curve in the direction sought with a large enough effect, not every such curve was filed as active). An outline of the steps: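 Reaction: 0.1 nM purified PKM2 with 0.5 mM phosphoenolpyruvate and 0.1 mM ADP, room temperature, 1 h. Readout: luciferase-based ATP luminescence after stop reagent. Activators judged against a 0.3 nM enzyme column.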
Sequence of Pyruvate kinase PKM (Homo sapiens) (P14618 whole entry, looked up): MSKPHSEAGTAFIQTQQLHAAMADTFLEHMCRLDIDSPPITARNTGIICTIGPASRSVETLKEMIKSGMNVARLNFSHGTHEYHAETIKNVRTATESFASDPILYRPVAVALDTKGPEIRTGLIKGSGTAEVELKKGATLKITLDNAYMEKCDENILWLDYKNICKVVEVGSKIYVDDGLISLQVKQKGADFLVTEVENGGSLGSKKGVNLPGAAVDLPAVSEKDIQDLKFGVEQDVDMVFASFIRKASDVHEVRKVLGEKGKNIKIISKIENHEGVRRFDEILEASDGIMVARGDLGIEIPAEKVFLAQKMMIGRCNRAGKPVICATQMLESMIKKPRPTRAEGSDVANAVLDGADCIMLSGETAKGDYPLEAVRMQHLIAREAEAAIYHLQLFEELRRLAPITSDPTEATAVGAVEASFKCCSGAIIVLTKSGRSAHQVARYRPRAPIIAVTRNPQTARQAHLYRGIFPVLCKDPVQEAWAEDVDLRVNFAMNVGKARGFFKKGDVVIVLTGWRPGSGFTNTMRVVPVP

Consider `c1ccc2ccccc2c1`, for which the Potency entry in [1], in assay [2], in assay [3], in assay [4], in [5] and in assay [6] was “inactive” each time. Further, the Potency result in assay [7], in assay [8], in assay [9], in assay [10], in [11] and in assay [12] was “inactive” each time. The Potency entry in [13], in assay [14], in assay [15], in [18] and in assay [19] was “inactive” throughout. In addition, the molecule was classed as inactive in assay [16] and in [17].
Turning to `CC1=CCC2CC1C2(C)C` (configuration not stated), the Potency entry in [1], in assay [2], in [3], in assay [4], in assay [5] and in assay [6] was “inactive” each time. The Potency result in assay [7], in assay [8], in assay [9], in assay [10], in assay [11] and in assay [12] was “inactive” throughout. Also, the Potency entry in assay [13], in assay [14], in assay [15], in assay [18] and in [19] was “inactive” each time. In addition, the call in assay [16] and in [17] was inactive.
Turning to `C[C@H]1O[C@@H](O[C@H]2[C@@H](O)C[C@H](O[C@H]3[C@@H](O)C[C@H](O[C@H]4CC[C@@]5(C)[C@H](CC[C@@H]6[C@@H]5C[C@@H](O)[C@]5(C)[C@@H](C7=CC(=O)OC7)CC[C@]65O)C4)O[C@@H]3C)O[C@@H]2C)C[C@H](O)[C@@H]1O`, the Potency is 0.501 µM (active) in [1]; 1.58 µM (active) in [3]; 0.251 µM (active) in [4]; 0.158 µM (active) in assay [5]; 0.251 µM (active) in assay [12].
On to `OCC(O)CO`, for which the Potency result in [1], in assay [2], in assay [3], in assay [4], in [5] and in [6] was “inactive” each time. For the same molecule, the Potency result in assay [7], in assay [8], in [9], in [10], in assay [11] and in [12] was “inactive” in each case. In addition, the Potency result in [13], in assay [14], in assay [15], in assay [18] and in assay [19] was “inactive” each time. Also, the molecule was classed as inactive in assay [16] and in [17].
In the case of `Cc1cc(C)c(NC(=O)C[C@H](CC(=O)O)c2cccc3ccccc23)c(C(=O)N2CCC3(CCCC3)CC2)c1`, the molecule was called inactive in assay [20].
As for `O=c1n(CC2CO2)c(=O)n(CC2CO2)c(=O)n1CC1CO1` (configuration not stated), the Potency is 50.1 µM (active) in assay [3]; 39.8 µM (active) in assay [4]; 15.8 µM (active) in assay [5]; 31.6 µM (active) in assay [6]; 20 µM (active) in assay [8]; 39.8 µM (active) in assay [9]. The Potency was 50.1 µM (active) in assay [10]; 39.8 µM (active) in [11]; 39.8 µM (active) in [12]; 39.8 µM (active) in [13]; 31.6 µM (active) in [14]; 39.8 µM (active) in assay [15]. In addition, the Potency in [18] and in assay [19] was 39.8 µM (active) in each case.
